Fold change data for 13 molecules are collected here from PubChem BioAssay.

SMILES strings stand for the structures.

This experiment can be described thus: sensitizers of A549 cells to miR-34 induction, primary screen, imaging, A549 dox-inducible miR-34, nuclei and caspase counts (AID 1347080). Note: test concentration not given here. The note with it: A549 miR-34 inducible, Hoechst nuclei count, 48 h; measured here: relative caspase fold change +Dox/-Dox.
On to `CCOC(=O)Oc1c(OC)cc(C(=O)O[C@@H]2C[C@@H]3CN4CCc5c([nH]c6cc(OC)ccc56)[C@H]4C[C@@H]3[C@H](C(=O)OC)[C@H]2OC)cc1OC`, for which the fold change worked out at 2.41.

Consider `CCC(NC(C)C)C(O)c1ccc(O)c2[nH]c(=O)ccc12` (stereo not drawn), for which the fold change is 1.47. For the molecule `CC(C)CC(=O)N[C@H](C(=O)NC(C(=O)NC(CC(C)C)[C@@H](O)CC(=O)N[C@@H](C)C(=O)N[C@@H](CC(C)C)[C@@H](O)CC(=O)O)C(C)C)C(C)C` (stereo partly drawn), the fold change amounted to 3.28. With `CC(C)(C)NCC(O)COc1cccc2c1CC(O)C(O)C2` (stereo not drawn) the figure was 1.39. The result for `c1ccc(-c2[nH]ncc2-c2ccnc3ccccc23)nc1` reads 0.903. `CN1CC[C@]23c4ccccc4N[C@H]1[C@]21CCN(C)[C@H]3Nc2ccccc21`: the fold change worked out at 1.16. With `Nc1ncnc2c1c(I)cn2[C@@H]1O[C@H](CO)[C@H](O)C1O` (stereo partly drawn) the figure was 0.838; with `CC12CCC3c4ccc(OC(=O)c5ccccc5)cc4CCC3C1CCC2O` (stereo not drawn), 2.66. As to `C[C@@H]1C(=O)O[C@H]2CC34[C@H]5C[C@@H](C(C)(C)C)[C@]36[C@@H](OC(=O)[C@@H]6O)O[C@@]4(C(=O)O5)[C@]21O` (stereo partly drawn), the fold change came to 1.08.

Turning to `COC(=O)[C@@H]1CC(=O)O[C@H](C)C/C=C/C=C/[C@H](O)[C@H](C)C[C@H](CC=O)[C@H](OC2O[C@H](C)[C@@H](OC3C[C@@](C)(O)[C@@H](OC(=O)CC(C)C)[C@H](C)O3)[C@H](N(C)C)[C@H]2O)[C@H]1OC` (stereo partly drawn), the fold change is 3.35.

For the molecule `Oc1cccc(-c2nc(N3CCOCC3)c3sccc3n2)c1`, the fold change was 0.61. The result for `CC(C)(CO)C(O)C(=O)NCCC(=O)O` (stereo not drawn) reads 0.783; that for `CCC(C)[C@H]1O[C@]2(CC[C@@H]1C)C[C@@H]1C[C@@H](C/C=C(\C)[C@@H](OC3C[C@H](OC)C(O[C@H]4C[C@H](OC)[C@@H](O)[C@H](C)O4)[C@H](C)O3)[C@@H](C)/C=C/C=C3\CO[C@@H]4[C@H](O)C(C)=C[C@@H](C(=O)O1)[C@]34O)O2` (stereo partly drawn), 1.61.
